Data on seven compounds can be found in PubChem BioAssay (NCI).

Some test systems named below: SK-MEL-2 melanoma; EKVX NSCLC; SN12C renal; UO-31 renal; TK-10 renal; ACHN renal; CAKI-1 renal; A498 renal; CCRF-CEM leukemia; MOLT-4 leukemia; SR leukemia; RPMI-8226 leukemia; OVCAR-8 ovarian; OVCAR-5 ovarian; OVCAR-4 ovarian; SK-OV-3 ovarian; OVCAR-3 ovarian; HS 578T breast; NCI/ADR-RES ovarian; IGROV1 ovarian.
Common to all, as to experiment: NCI-60 one-dose screen, 48 h (100 = growth as untreated, 0 = no growth, -100 = all killed)
Conditions in all cases: 10 µM unless noted

The panel holds about 83,000 compounds, 20% with a hit somewhere; the sample as a whole holds those more often.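 Assay: single dose, 48 h. Readout: percent growth (0 = no net growth; negative = cell death). Active: <10.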 Unmarked numbers belong to inactive results. Calls of active or inactive are those of the source.

In the case of `COc1ccc(NC2=C(Sc3nc(C)cc(C)n3)C(=O)N(Cc3ccccc3)C2=O)cc1Cl`, the growth in the assay on SK-MEL-2 melanoma was 96.5% [30 µM]; in the assay with EKVX NSCLC it was 84.5% [30 µM]; in the assay on SN12C renal it was 91.8% [30 µM]; with UO-31 renal, 84.2% [30 µM]; in the assay with TK-10 renal, 111% [30 µM]; in the assay with ACHN renal, 103% [30 µM]. The growth was 95.7% [30 µM] in the assay on CAKI-1 renal; 80.4% [30 µM] in the assay with A498 renal; 54.6% [30 µM] in the assay on CCRF-CEM leukemia; 45% [30 µM] with MOLT-4 leukemia; 63.4% [30 µM] in the assay with SR leukemia; 39.3% [30 µM] in the assay on RPMI-8226 leukemia. In addition, the growth in the assay with OVCAR-8 ovarian is 29.3% [30 µM]; in the assay with OVCAR-5 ovarian, 124% [30 µM]; in the assay with OVCAR-4 ovarian, 78.6% [30 µM]; with SK-OV-3 ovarian it was 117% [30 µM]; in the assay on OVCAR-3 ovarian, 92% [30 µM]; in the assay with HS 578T breast, -21.7% [30 µM] (active). Moreover, in the assay on NCI/ADR-RES ovarian, the growth is 63.5% [30 µM].
For `COC(=O)c1ccc(Cn2cnc3c(N)ncnc32)cc1`, the growth was 90.8% in the assay on SK-MEL-2 melanoma; 102% in the assay on EKVX NSCLC; 102% with SN12C renal; 89.9% with UO-31 renal; 86.3% with TK-10 renal; 101% in the assay on ACHN renal. For the same compound, the growth is 103% in the assay with CAKI-1 renal; 104% in the assay on A498 renal; 102% in the assay with CCRF-CEM leukemia; 93.2% in the assay on MOLT-4 leukemia; 104% in the assay with SR leukemia; 104% in the assay on RPMI-8226 leukemia. The growth in the assay with OVCAR-8 ovarian is 112%; in the assay with OVCAR-5 ovarian it was 115%; in the assay on SK-OV-3 ovarian it was 107%; with IGROV1 ovarian, 126%; in the assay with OVCAR-3 ovarian it was 118%; with HS 578T breast it was 95.4%. Also, in the assay on NCI/ADR-RES ovarian, the growth was 110%.
With `Cc1ccccc1COc1ccc(-c2ccnn2-c2ccc(Cl)cc2)cc1`, the growth in the assay with SK-MEL-2 melanoma is 39.2%; in the assay on EKVX NSCLC, 77%; in the assay on SN12C renal, 67.6%; with UO-31 renal, 74.4%; in the assay on TK-10 renal, 83.8%; with ACHN renal, 77.6%. Besides, the growth is 59.7% in the assay with CAKI-1 renal; 57.5% in the assay on A498 renal; 42.4% in the assay on CCRF-CEM leukemia; 26.3% with MOLT-4 leukemia; 33.8% in the assay with SR leukemia; 77.6% in the assay on RPMI-8226 leukemia. The growth with OVCAR-8 ovarian was 75.3%; in the assay on OVCAR-5 ovarian, 91.7%; in the assay with OVCAR-4 ovarian, 85.7%; in the assay on SK-OV-3 ovarian it was 63.7%; with OVCAR-3 ovarian, 26.6%; with HS 578T breast, 60.9%. Further, in the assay on NCI/ADR-RES ovarian, the growth is 38%.
For the compound `COc1cccc(/C=C2\SC(=Nc3ccc(NC(C)=O)cc3)NC2=O)c1OC`, the growth in the assay on SK-MEL-2 melanoma is 110%; in the assay on EKVX NSCLC, 103%; in the assay on SN12C renal it was 94.6%; in the assay with UO-31 renal it was 60.8%; with TK-10 renal, 97.7%; in the assay with ACHN renal, 82.5%. In addition, the growth was 67.9% in the assay with CAKI-1 renal; 58.7% with A498 renal; 97.1% with CCRF-CEM leukemia; 99.2% in the assay with MOLT-4 leukemia; 94.8% in the assay with SR leukemia; 96.7% with RPMI-8226 leukemia. The growth in the assay with OVCAR-8 ovarian was 93%; with OVCAR-5 ovarian, 91.7%; in the assay with OVCAR-4 ovarian, 100%; with SK-OV-3 ovarian, 91.3%; in the assay with OVCAR-3 ovarian it was 111%; in the assay with HS 578T breast it was 70.5%. The growth in the assay with NCI/ADR-RES ovarian was 102%.
In the case of `C#CC(F)(F)[C@]1(O)CC[C@H]2[C@@H]3CCC4=CC(=O)CCC4=C3[C@@H](c3ccc(C(C)=O)cc3)C[C@@]21C`, the growth was 99.4% with SK-MEL-2 melanoma; -60.6% (active) with EKVX NSCLC; 89.3% in the assay with SN12C renal; -75% (active) in the assay on UO-31 renal; 114% in the assay on TK-10 renal; 87.8% with ACHN renal. The growth in the assay on CAKI-1 renal was -31.9% (active); with A498 renal, 79%; in the assay on CCRF-CEM leukemia, -55.5% (active); with MOLT-4 leukemia it was 35.6%; with SR leukemia it was 7.36% (active); in the assay with RPMI-8226 leukemia, 2% (active). For the same compound, the growth was 90% with OVCAR-8 ovarian; 84.4% in the assay with OVCAR-5 ovarian; 76.2% with OVCAR-4 ovarian; 52.8% in the assay on SK-OV-3 ovarian; 9.4% (active) in the assay on OVCAR-3 ovarian; 76.5% in the assay on HS 578T breast. Further, in the assay on NCI/ADR-RES ovarian, the growth is 82.7%.
Regarding `CCOC(=O)n1cc(-c2nonc2-c2cn(C)c3ncccc23)c2cc(F)ccc21`, the growth with SK-MEL-2 melanoma was 92.8%; in the assay on EKVX NSCLC, 67.3%; with SN12C renal it was 79.8%; in the assay with UO-31 renal it was 57.5%; in the assay with TK-10 renal it was 80.8%; in the assay on ACHN renal it was 74.9%. The growth with CAKI-1 renal was 54.8%; in the assay with A498 renal it was 94.8%; with CCRF-CEM leukemia, 85%; in the assay with MOLT-4 leukemia it was 66.7%; in the assay with SR leukemia, 84%; with RPMI-8226 leukemia, 58.3%. Besides, the growth is 84.5% with OVCAR-8 ovarian; 55.3% with OVCAR-4 ovarian; 85.8% with SK-OV-3 ovarian; 56.3% with IGROV1 ovarian; 77.6% with OVCAR-3 ovarian; 79.4% in the assay with HS 578T breast. In the assay on NCI/ADR-RES ovarian, the growth is 74%.
With `Cc1ccc2c(c1)C(=O)/C(=C/c1cccc(OCC(=O)c3ccc(Cl)cc3)c1)CS2`, the growth with SK-MEL-2 melanoma is 58.2%; with EKVX NSCLC, 91.9%; in the assay on SN12C renal it was 88.4%; in the assay with UO-31 renal, 71.2%; in the assay with TK-10 renal, 93%; with ACHN renal, 99.6%. Moreover, the growth with CAKI-1 renal is 89.2%; in the assay on A498 renal, 80.4%; with CCRF-CEM leukemia it was -2.6% (active); in the assay with MOLT-4 leukemia, 19.1%; in the assay on SR leukemia, 9.06% (active); in the assay with RPMI-8226 leukemia it was -27% (active). Besides, the growth with OVCAR-8 ovarian is 69.7%; with OVCAR-5 ovarian it was 105%; in the assay on OVCAR-4 ovarian it was 104%; with SK-OV-3 ovarian, 115%; in the assay on OVCAR-3 ovarian, 98.1%; with HS 578T breast, 99.9%. Moreover, in the assay on NCI/ADR-RES ovarian, the growth is 54.4%.
